Screening data (PubChem)
Sm TGR block: qHTS Assay for the Inhibitors of Schistosoma Mansoni Peroxiredoxins | Schistosoma mansoni thioredoxin glutathione reductase (TGR), Q962Y6 | purified TGR, DTNB reduction, TNB absorbance 405 nm | Potency, µM (series often up to 114 µM), for inactives: at the highest dose activity change, negative = inhibition, most hits filed as inhibitors | 360,000 tested, 3% active | AID 485364, 2010; further: nearly all actives have a fitted effect of over 60% in size
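TGR 20 nM + NADPH 100 uM (dispensed conc.), cpd preinc 15 min RT; start with NADPH (500 uM addition) then DTNB (15 mM addition). Kinetic TNB absorbance, 405 nm filter. Four-parameter Hill fit across titration.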
AmpC inh detg: qHTS Inhibitors of AmpC Beta-Lactamase (assay with detergent); AmpC hydrolysis of nitrocefin, absorbance 480 nm, 0.01% Triton; Potency, µM (titrated, usually from 114 µM), for inactives: at the highest dose activity change, negative = inhibition, actives largely listed as inhibitors; 370,000 tested, 0.041% active; AID 485294, 2010;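 further: 0% = no-compound wells and -100% = no-enzyme wells; nearly all actives have a fitted effect of over 25% in size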
Target sequence (P00811 whole entry, looked up): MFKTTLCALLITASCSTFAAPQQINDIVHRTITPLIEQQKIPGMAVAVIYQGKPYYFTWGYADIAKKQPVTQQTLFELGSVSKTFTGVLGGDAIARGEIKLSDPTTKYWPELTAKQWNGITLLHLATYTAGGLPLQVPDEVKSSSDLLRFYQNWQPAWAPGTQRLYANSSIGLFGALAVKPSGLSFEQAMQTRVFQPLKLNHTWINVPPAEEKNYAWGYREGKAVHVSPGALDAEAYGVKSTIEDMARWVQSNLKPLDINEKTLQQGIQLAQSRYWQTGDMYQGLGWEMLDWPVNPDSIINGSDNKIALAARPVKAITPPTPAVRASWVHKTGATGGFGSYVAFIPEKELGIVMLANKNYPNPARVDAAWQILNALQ
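AmpC (5.3 nM in the dispensed reagent) in 20 mM phosphate pH 7.0 with 0.01% (detergent screen) or 0.0001% Triton X-100 was preincubated with compounds for 15 min at room temperature. Nitrocefin was then added from an 800 uM solution, and hydrolysis was followed at 480 nm.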
AmpC no deterg: qHTS Inhibitors of AmpC Beta-Lactamase (assay without detergent); 330,000 tested, 0.52% active; Potency, µM (titrated, usually from 57.1 µM), for the others: top-dose activity change, negative = inhibition, actives largely listed as inhibitors; AID 485341, 2010; AmpC nitrocefin hydrolysis, absorbance 480 nm, 0.0001% Triton; P00811;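 further: plate controls were no compound for no effect and no enzyme for full effect; nearly all actives have a fitted effect of over 20% in size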
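AmpC (5.3 nM in the dispensed reagent) in 20 mM phosphate pH 7.0 with 0.01% (detergent screen) or 0.0001% Triton X-100 was preincubated with compounds for 15 min at room temperature. Nitrocefin was then added from an 800 uM solution, and hydrolysis was followed at 480 nm.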
The depositor's hits bear a star; ? = inconclusive; . = not tested or not shown. A selection: hits, their analogues and other compounds. The true share with any hit is near 3.3%. The call rests on the fitted dose curve; in most records, active means well fitted curve in the direction sought with a large enough effect; inconclusive means small, poorly fitted or top-dose-only effect, or another doubt; inactive means no such curve, though single readings can be large; an effect the other way counts as inactive or inconclusive. Unless noted, on the % scale 0 is the no-effect control and ±100 the full control effect; potency means the concentration at half of the fitted maximal effect.

SMILES	Sm TGR block	AmpC inh detg	AmpC no deterg
CCCN1CCN(CCCNC(=O)c2ccc3nc(N4CCCCC4)sc3c2)CC1	-12.2%	?	1.0%
Cc1sc(NC(=O)CN2C(=O)NC3(CCCC3)C2=O)nc1-c1ccc(F)cc1	4.6%	?	25.1µM*
O=C(CCOc1ccccc1)Nc1ccnn1C1CCN(Cc2ccc(O)cc2)CC1	39.8µM*	1.3%	0.2%
COc1ccc(/C=C/C(=O)NCCc2ccc(S(N)(=O)=O)cc2)cc1	0.3%	-14.8%	-19.1%
Cc1nc2n(n1)C(c1ccccc1)C1=C(CC(c3ccco3)CC1=O)N2 (configuration not stated)	56.2µM*	3.8%	-21.6%
COc1cc(-c2cc3n(C)c(C)c(CCC(=O)NC4CCC(C)CC4)c(=O)n3n2)cc(OC)c1OC (configuration not stated)	1.6%	4.6%	.
Cc1coc2c(C)c3oc(=O)c(CCC(=O)NCCc4ccc(Cl)cc4)c(C)c3cc12	-1.4%	15.0%	.
CCOC(=O)c1ccc(NC(=O)CC2SC(=NC)N(C)C2=O)cc1 (configuration not stated)	-7.0%	1.9%	1.9%
O=C1C([N+](=O)[O-])=C(O)c2cccc3cccc1c23	39.8µM*	?	-39.8%
O=C(c1nc(-c2ccc(Cl)cc2)n2c1CCCCC2)N1CCN(c2ccccc2)CC1	2.6%	8.9%	.
CCCCOc1ccc(N=Cc2cccs2)cc1	6.8%	-4.1%	-11.5%
CCn1ccnc1C(O)c1ccc(N(C)C)cc1 (configuration not stated)	10µM*	-13.7%	0.9%
CCOC(=O)N1CCc2c(sc(NCc3ccc(N(C)C)cc3)c2C(=O)Nc2ccccc2OCC)C1	-28.9%	7.1%	.
O=C(Nc1ccccc1OC(F)F)c1ccc(-n2cncn2)c([N+](=O)[O-])c1	-0.3%	?	-16.4%
COc1cc(C2CC(=O)N3CN(Cc4ccco4)CSC3=C2C#N)ccc1OCc1ccccc1 (configuration not stated)	0.0%	?	-4.7%
O=C(/C=C/N1CCOCC1)c1ccc(-c2ccccc2)cc1	?	?	-46.5%
O=C(O)CCC(=O)N1CCCC1	19.9%	8.0%	-6.9%
COc1ccccc1OCC(=O)Sc1ccc(C)cc1	7.08µM*	-13.4%	-20.4%
CCCn1c(=O)c(C(=O)Nc2ccccc2C)c(O)c2ccccc21	44.7µM*	?	-18.7%
N#CC1=C2SCN(Cc3ccco3)CN2C(=O)CC1c1ccc(Cl)cc1 (configuration not stated)	-2.9%	-15.7%	-28.1%
O=C(C1CCN(S(=O)(=O)Cc2ccccc2)CC1)N1CCN(c2cccc(C(F)(F)F)c2)CC1	-14.5%	19.0%	.
O=C(COC(=O)C12CC3CC(CC(Br)(C3)C1)C2)Nc1c(F)cccc1F	.	.	-29.1%
Cc1[nH]c2ccccc2c1CC(=O)O	44.7µM*	?	-18.4%
Cc1ccc(C(=O)Nc2ccccc2-c2ccccc2)o1	-14.2%	-13.0%	-15.7%
O=C(COC(=O)C12CC3CC(CC(Br)(C3)C1)C2)Nc1ccc2[nH]c(=O)[nH]c2c1	5.1%	-1.1%	31.6µM*
SMILES	Sm TGR block	AmpC inh detg	AmpC no deterg
O=C(O)c1ccc(-c2ccc(/C=c3/sc4nc5ccccc5n4c3=O)o2)cc1Cl	28.2µM*	-0.3%	-23.3%
Cc1ccc(C)c(NC(=O)CCN2C(=O)c3ccccc3Sc3ncccc32)c1	-33.5%	-4.1%	.
Cc1ccc(-c2cc(C(=O)NCc3ccco3)c3ccccc3n2)o1	17.8µM*	?	-41.2%
CCOC(=O)Nc1sc2c(c1C(N)=O)CCC(C)C2 (configuration not stated)	-5.9%	-0.7%	-19.4%
O=C(NC(=S)N1CCN(c2ccc(C(F)(F)F)cc2[N+](=O)[O-])CC1)c1cccs1	1.3%	-0.8%	14.1µM*
CCOC(=O)c1ccc(NC(=O)CSc2c3c(nc4cc(Cl)ccc24)CCCC3)cc1	1.4%	-9.9%	.
CCOC(=O)c1sc2ccccc2c1S(=O)(=O)Nc1c(C)cccc1C	6.3%	-2.6%	.
COc1ccc(S(=O)(=O)NCC(c2ccco2)S(=O)(=O)c2ccc(C)cc2)cc1C (configuration not stated)	0.794µM*	-1.5%	.
Cc1ccc(CSCc2ccc(C(=O)NC3CC3)o2)cc1	-5.0%	6.5%	16.7%
C=CCOc1ccc(CN(C)CC(=O)N(CC(C)C)c2c(N)n(CC(C)C)c(=O)[nH]c2=O)cc1	6.6%	-1.6%	6.31µM*
Cc1ccc(-c2cc(C(=O)Nc3cccc(S(=O)(=O)N(C)C)c3)c3ccccc3n2)o1	22.4µM*	-5.1%	1.0%
Cc1onc(-c2ccccc2Cl)c1C(=O)Nc1ccc(CN2CCCC2)cc1	79.4µM*	?	-20.9%
CCSc1ncc(Cl)c(C(=O)Nc2ccc(S(=O)(=O)N(C)c3ccccc3)cc2)n1	12.8%	19.9%	.
Cn1nnnc1SCC(=O)NCc1ccco1	-14.0%	1.5%	-17.3%
COc1ccccc1CCNC(=O)Cc1c(C)c2cc3c(C)coc3cc2oc1=O	-2.5%	19.3%	.
COc1ccc(N(CC(=O)Nc2cccc(C(C)=O)c2)S(=O)(=O)c2ccccc2)c(OC)c1	-1.3%	-2.0%	.
Cc1cccc(/C=N/n2c(-c3ccco3)n[nH]c2=S)c1	-1.5%	-1.5%	-48.4%
Clc1ccccc1CSc1nnc(C2CCNCC2)o1	-17.0%	22.4%	.
Cc1cccc(NC(=O)CSc2nc3ccc(NC(=O)COc4ccc(Cl)cc4)cc3s2)c1	-2.8%	-7.2%	.
CCCSc1cc(NCCOC(=O)CCC)c([N+](=O)[O-])c2nonc12	2µM*	-13.6%	22.1%
COc1ccc(CCNC(=O)CCn2c(=O)c3ccccc3n(Cc3ccccc3C)c2=O)cc1OC	8.5%	11.7%	.
CCn1cc(S(=O)(=O)c2ccc(C)cc2)c(=O)c2cc(F)c(N3CCCCCC3)cc21	5.3%	10.1%	.
COC(=O)c1cc(NC2(c3ccccc3)C(=O)c3ccccc3C2=O)cc(C(=O)OC)c1	20.9%	11.4%	.
CC(=O)Nc1cccc(N=NN2CCOCC2)c1	-9.0%	-2.4%	-16.0%
O=C1C=CC(=O)C(C2=C3C(=O)N(CCc4ccccc4)CC(=O)N3CCC2)=C1	0.282µM*	?	-43.3%
SMILES	Sm TGR block	AmpC inh detg	AmpC no deterg
O=C(/C=C/c1ccccc1)N(Cc1ccc(Cl)cc1)C1CCS(=O)(=O)C1 (configuration not stated)	-0.4%	0.5%	67.8%
Fc1ccc(-c2cn3cc(Cc4ccccc4Cl)sc3n2)cc1	2.9%	-3.6%	.
CCC(Sc1nc2nccnc2c(=O)n1Cc1ccc(OC)cc1)C(=O)NC1CCCCC1 (configuration not stated)	1.5%	14.3%	.
O=C1ON=C(c2ccccc2)/C1=C/c1ccccc1	?	-11.0%	-32.5%
CCOc1ccc(/C=C/C(=O)c2cc(Br)ccc(=O)c2O)cc1	28.2µM*	?	31.6µM*
Oc1ccccc1-c1nc(/C=C/c2ccccc2Cl)nn1-c1ccccc1	14.1%	2.3%	.
Cc1cccc(OC(=O)CSc2nnc(-c3ccc4c(c3)OCO4)o2)c1C	?	20.7%	.
